Unmarked numbers belong to inactive results. Calls of active or inactive are those of the source. Calls follow the shape of the dose curve; as a rule, active = well fitted curve in the direction sought with a large enough effect in the repeat runs; inconclusive = weak or mixed curves; inactive = flat fitted curve, though single readings scatter.
% is scaled to controls: 0 for no effect and ±100 for the full control effect.

The experiment is described as follows: qHTS assay to test for compound auto fluorescence at 535 nm (green) in HEK293 cell free culture (AID 720682). To be noted: cell-free medium, green autofluorescence 485/535 nm; series mostly up to 46 µM; activity change: at the top concentration. The text has this:
U.S. Tox21 Program National Center for Advancing Translational Sciences [NCATS] NIH Chemical Genomics Center [NCGC] U.S. Environmental Protection Agency [EPA] National Institutes of Environmental Health Sciences [NIEHS] National Toxicology Program [NTP] U.S. Food and Drug Administration [FDA] Tox21 Assay Overview: Compound auto fluorescence often interferes with screening of the compound library against various biological targets and signaling pathways. Some of these compounds may have fluorophoric properties. Such properties may interfere with the assay outputs resulting in false positives and/or negatives. To decrease such complications and ensure the compound activities are relevant in terms of biological response, the Tox21 10K compound library was screened for auto fluorescence. From the fluorophores used as reporter signals in our screening assays, the auto fluorescence equivalencies of compounds against three fluorophores have been evaluated: Triamterene, Fluorescein and Rose Bengal sodium for blue, green and red fluorescence, respectively. The fluorescence intensities were measured using Excitation/Emission wavelengths at 405/460nm, 485/535nm and 540/590nm for blue, green and red labels, respectively. This assay includes the green fluorescence data.
Tox21 Assay Protocol Summary: 5 uL of culture medium (DMEM containing 10% FBS) per well was dispensed into black wall/clear bottom 1536-well plates using a Multidrop Combi Dispenser (ThermoFisher Scientific, Waltham, MA). After 23 nL compound or DMSO vehicle was transferred into assay plate by a pintool work station (Kalypsys, San Diego, CA), fluorescence intensities in the assay plates were measured by an Envision (PerkinElmer, Shelton, CT) plate reader using three labels for measuring blue, green and red fluorescence at […] 460, 535 and 590nm respectively.
With `CCC(C)(S(=O)(=O)CC)S(=O)(=O)CC`, the “activity change” value was -0.0405%.
In the case of `O=P(O)(O)C(Cl)(Cl)P(=O)(O)O`, the “activity change” value was 0.0076%.
In the case of `CCCCC[C@@H](O)C1C(=O)OC(C)[C@H](O)/C=C/C=C/C=C/C=C/C=C(\C)C(O)C(O)C(O)C[C@H](O)C[C@H](O)C[C@H](O)C[C@H](O)C[C@@H]1O` (stereo not given in full), the Potency entry was “inactive”.
Regarding `OCC(c1ccc(Cl)cc1)c1ccc(Cl)cc1`, the “activity change” value was 0.0795% [at 91.3 µM, hits give high values].
In the case of `CCOC(=O)C1(c2ccccc2)CCCN(C)CC1` (stereo not given), the “activity change” value was 0.0189%.
With `C[C@]12CCC(=O)C=C1C=C[C@@H]1[C@@H]2CC[C@@]2(C)[C@H]1CC[C@@]2(O)CCC(=O)O`, the “activity change” value was -0.0065% [at 18.6 µM, hits give high values].
For the compound `CC(=O)O[C@H]1CC[C@H]2[C@@H]3CCC4=CC(=O)CCC4=C3C=C[C@]12C`, the “activity change” value is 0.0089%.
Consider `C[C@]12C[C@H]3S[C@H]3C[C@@H]1CC[C@@H]1[C@@H]2CC[C@]2(C)[C@@H](O)CC[C@@H]12`, for which the “activity change” value was 0.098% [at 18.6 µM, hits give high values].
The same measure, in the same setting: under `CO[C@H]1[C@@H](O)C[C@H](O[C@H]2[C@@H](O)C[C@H](O[C@H]3[C@@H](O)C[C@H](O[C@H]4CC[C@@]5(C)[C@H](CC[C@@H]6[C@@H]5C[C@@H](O)[C@]5(C)[C@@H](C7=CC(=O)OC7)CC[C@]65O)C4)O[C@@H]3C)O[C@@H]2C)O[C@@H]1C` stands 0.052%.
Turning to `O=P1(N(CCCl)CCCl)NC(OO)CCO1` (stereo not given), the “activity change” value was 0.0047%.
On to `CN1c2ccccc2C(NCCCCCCC(=O)O)c2ccc(Cl)cc2S1(=O)=O` (stereo not given), for which the “activity change” value was 0.0235%.
With `CC(=O)OC1CN2CCC1CC2` (stereo not given), the “activity change” value is 0.0821%.
`CN=C1CN(O)C(c2ccccc2)=c2cc(Cl)ccc2=N1`: the Potency result was “inactive”.
Consider `CCCSc1cc(OC)c(CCN)cc1OC`, for which the “activity change” value is -0.0604% [at 95.7 µM, hits give high values].
On the same count and under the same terms, for `O=C(NC(=O)c1c(F)cccc1F)Nc1ccc(Cl)c(Oc2ncc(C(F)(F)F)cc2Cl)c1` the value was -0.0888%.
Take `CC(C)[C@@]1(NC(=O)[C@@H]2C[C@@H]3c4cccc5[nH]cc(c45)C[C@H]3N(C)C2)O[C@@]2(O)[C@@H]3CCCN3C(=O)[C@H](Cc3ccccc3)N2C1=O`: the Potency entry was “inactive”.
With `CC(=O)Oc1ccc2c3c1O[C@H]1[C@@H](OC(C)=O)C=C[C@H]4[C@@H](C2)N(C)CC[C@@]341`, the Potency result was “inactive”.
For the compound `CCCCNC(C)(C)[P+](=O)O`, the “activity change” value is -0.0214%.
As to `O=C1CN=C(c2ccccc2)c2cc(Cl)ccc2N1`, the “activity change” value was -0.032%.
`COc1cc([C@@H]2c3cc4c(cc3[C@@H](O)[C@H]3COC(=O)[C@H]23)OCO4)cc(OC)c1O`: the “activity change” value is -0.197%.
Turning to `CN(C)CCCCCCN(C)C` (tested in a mixture with another compound), the “activity change” value was -0.148%.
As to `C=C[C@H]1CN2CC[C@H]1C[C@@H]2[C@@H](O)c1ccnc2ccccc12`, the “activity change” value was -0.0887%.
Consider `O=c1c2ccccc2[se]n1-c1ccccc1`, for which the “activity change” value was 0.093%.
As to `CC(C)C[C@H](CN)CC(=O)O`, the “activity change” value was 0.063%.
As for `O[C@H]1[C@H]2[C@H](O)CCCN2C[C@H]1O`, the “activity change” value is 0.001%.
Same read-out and setting: under `C[C@]12C=CC(=O)C=C1CC[C@@H]1[C@@H]2CC[C@]2(C)OC(=O)CC[C@@H]12` stands 0.0154%; under `CCCCCc1cc(O)c2c(c1)OC(C)(C)[C@@H]1CCC(C)=C[C@@H]21`, 0.0168%; under `CC(Cc1ccccc1)NC=O` (stereo not given), -0.0262%.
Regarding `O=C(C[C@@H]1NCCC[C@H]1O)Cn1cnc2cc(Br)c(Cl)cc2c1=O`, the “activity change” value is -0.0063%.
Turning to `CNC(=O)OCC[N+](C)(C)C`, the “activity change” value was -0.0442%.
Consider `COc1ccc2c3c1O[C@H]1C(=O)CC[C@H]4[C@@H](C2)N(C)CC[C@]314`, for which the “activity change” value was 0.0084%.
`CCCC(C)(COC(N)=O)COC(=O)NC1CC1` (stereo not given): the “activity change” value was -0.0135%.
Same read-out and setting: under `Cc1ccc(N(SC(F)(Cl)Cl)S(=O)(=O)N(C)C)cc1` stands -0.0087% [at 91.3 µM, hits give high values]; under `N#CC(C#N)=Cc1cc(O)c(O)c(O)c1`, 1.55%; under `C=CCC1([C@@H](C)CCC)C(=O)NC(=O)NC1=O`, 0.0099% [at 91.3 µM, hits give high values].
On to `Oc1cc[c]([Hg][Cl])cc1`, for which the Potency entry was “inactive”.
Consider `O=[N+]([O-])c1ccccc1Cl`, for which the “activity change” value is -0.0215% [at 91.3 µM, hits give high values].
On the same count and under the same terms, for `C[C@H]1[C@H]2Cc3ccc(O)cc3[C@]1(C)CCN2CCc1ccccc1` the value was 0.0084% [at 91.3 µM, hits give high values].
As to `O=C1C(I)=CC(=C(c2cc(I)c(O)c(I)c2)c2ccccc2C(=O)O)C=C1I`, the Potency result was “inactive”.
Regarding `c1ccc(C2(c3ccccc3)CC2C2=NCCN2)cc1` (stereo not given), the “activity change” value was -0.0173%.

The record behind these values is PubChem BioAssay (Tox21).
